40 compounds from PubChem BioAssay (NCATS) can be followed below.

SMILES strings stand for the structures. Inconclusive results are not listed. Activity calls are given as the source filed them. The call rests on the fitted dose curve; in most records, active means well fitted inhibition curve with a large enough effect; inconclusive means small, poorly fitted or top-dose-only effect; inactive means flat fitted curve, though single readings scatter.
On the % scale 0 is the no-effect control and ±100 the full control effect; potency means the concentration at half of the fitted maximal effect.

Sequence of Voltage-gated inwardly rectifying potassium channel KCNH2 (Homo sapiens) (Q12809 whole entry, looked up): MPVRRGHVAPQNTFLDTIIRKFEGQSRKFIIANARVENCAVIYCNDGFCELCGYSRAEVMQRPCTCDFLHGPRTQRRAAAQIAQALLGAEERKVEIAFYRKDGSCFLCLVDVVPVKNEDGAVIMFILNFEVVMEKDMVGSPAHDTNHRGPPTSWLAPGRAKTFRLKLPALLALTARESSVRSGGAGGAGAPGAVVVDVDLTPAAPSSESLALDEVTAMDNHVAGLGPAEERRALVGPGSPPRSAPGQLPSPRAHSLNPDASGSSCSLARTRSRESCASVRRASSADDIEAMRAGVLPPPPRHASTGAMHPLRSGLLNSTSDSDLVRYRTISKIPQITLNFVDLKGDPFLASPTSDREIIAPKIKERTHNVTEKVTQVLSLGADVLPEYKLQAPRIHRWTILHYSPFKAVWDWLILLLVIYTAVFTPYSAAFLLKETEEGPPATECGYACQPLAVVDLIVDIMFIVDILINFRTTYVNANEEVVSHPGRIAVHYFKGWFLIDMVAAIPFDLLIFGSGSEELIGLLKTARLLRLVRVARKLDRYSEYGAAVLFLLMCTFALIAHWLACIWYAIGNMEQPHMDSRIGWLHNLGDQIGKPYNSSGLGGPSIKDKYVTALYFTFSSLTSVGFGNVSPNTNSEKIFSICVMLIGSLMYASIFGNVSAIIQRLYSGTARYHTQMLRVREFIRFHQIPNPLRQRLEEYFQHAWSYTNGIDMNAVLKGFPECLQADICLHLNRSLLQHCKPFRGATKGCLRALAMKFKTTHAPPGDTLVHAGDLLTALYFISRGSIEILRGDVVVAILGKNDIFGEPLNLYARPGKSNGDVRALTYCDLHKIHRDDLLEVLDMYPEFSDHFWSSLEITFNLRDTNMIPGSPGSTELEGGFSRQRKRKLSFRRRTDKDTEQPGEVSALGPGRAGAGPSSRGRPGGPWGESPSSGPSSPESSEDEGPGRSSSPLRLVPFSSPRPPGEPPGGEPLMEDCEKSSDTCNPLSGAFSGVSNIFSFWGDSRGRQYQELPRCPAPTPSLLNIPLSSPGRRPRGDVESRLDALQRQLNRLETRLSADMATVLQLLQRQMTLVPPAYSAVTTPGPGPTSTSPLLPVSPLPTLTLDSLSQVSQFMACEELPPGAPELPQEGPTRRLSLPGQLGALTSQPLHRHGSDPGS

For the assay, the target named is Voltage-gated inwardly rectifying potassium channel KCNH2 (Homo sapiens) (UniProt Q12809). The assay is described as follows: qHTS Assay for Small Molecule Inhibitors of the Human hERG Channel Activity (AID 588834).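 Further: lower thallium flux fluorescence means stronger hERG block; nearly all actives have a fitted effect of over 50% in size.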 On activity change, negative = inhibition: top concentration of the series differs between compounds. The conditions noted are these: U2OS BacMam hERG, FluxOR thallium flux fluorescence; series mostly up to 46.1 µM; activity change, negative = inhibition: at the top concentration. From the text:
NIH Chemical Genomics Center [NCGC]
National Institutes of Environmental Health Sciences [NIEHS]
National Toxicology Program [NTP]
We have developed a 1536-well cell-based assay for quantitative high throughput screening (qHTS) to determine in vitro hERG channel blockage as a measure of cardio toxicity with small molecules. This particular assay uses the U2OS cell line which is derived from human osteosarcoma.
NCGC Assay Protocol Summary:
HERG assay (FluxORTM thallium flux assay) was initially developed by Invitrogen/Molecular Probes, and then miniaturized into 1536-well plate in a homogeneous format by NCGC. This assay measures the activity of potassium channel using thallium dye (FluxOR) flux as surrogate measurement for potassium into the cells with a FDSS-7000 kinetic plate reader (Hamamatsu Corp., Hamamatsu City, Japan). The hERG ion channel is transduced into mammalian cells (U2OS) using a baculovirus (Bacmam) construct harboring the hERG K+ ion channel. So far we screened LOPAC1280 library (Sigma), the NTP collection of 1408 compounds, and the NCGC Pharmaceutical Collection (NPC), in which many well defined HERG blockers are present. The rank order potencies of many of these compounds are similar to that of other HERG assays (membrane potential, Rb+ flux, patch clamp, etc). This quick and homogeneous assay is also found to be sensitive, specific, and robust.
Using the FluxORTM thallium flux assay, the activity of potassium channel using thallium dye (FluxOR) flux as surrogate measurement for potassium into the cells was measured in the U2OS cell line transduced with hERG K+ ion channel using a baculovirus (Bacmam) using Opti-MEM medium (Invitrogen) containing 2% fetal calf serum (FCS, HyCone) following loading buffer addition, compound treatment for around 10 minutes and finally adding stimulation buffer. The assay was performed in black clear Kalypsys 1536-well plates. In the screen, Astemizole was used as positive controls. Library compounds were measured for their ability to cause hERG channel blockage in the cell line, as reflected by a decrease in fluorescence intensity, in a concentration-dependent manner. […] AC50 values were determined from concentration-response data modeled with the standard Hill equation.
qHTS protocol for hERG-U2OS cellular assay
[Step] [Parameter] [Value] [Description]
1. Day 1: Replace medium in 70-80% confluent T225 flask with 2.5 mL of hERG-BacMam virus plus 12.5 mL of phosphate buffered saline (PBS) (corresponding roughly to a multiplicity of infection ratio of 100 virus particles/cell)
2. Incubation: 4 hrs @ room Temperature in Dark
3. Reagent; Remove virus; wash once with 25 ml DPBS
4. Reagent; 35 ml culture medium
5. Incubation; 37 °C overnight
6. Day2: Reagent; 3 uL; 2000 U2OS cells/well
7. Time; 4 hr; 37 °C incubation
8. Loading buffer; 1 uL; 0.7X;
9. Incubation: 1hr @ RT in Dark.
12. Time; 10min; 37 °C incubation
13. Read fluorescence Intensity on FDSS for 10 Sec with 1 sec interval
14. Reagent; 1 uL; stimulation buffer
15. Read fluorescence Intensity on FDSS for 2 min with 1 sec interval
16. Detection; Fluorescence Intensity; FDSS
With `CC(C)(C)CC(C)(C)c1ccc(O)c(-n2nc3ccccc3n2)c1`, the “activity change, negative = inhibition” value was -23.2% (inactive). As for `C#C[C@]1(O)CC[C@H]2[C@@H]3[C@H](C)CC4=C(CCC(=O)C4)[C@H]3CC[C@@]21C`, the “activity change, negative = inhibition” value was 1.08% (inactive). On to `O=C(c1ccc(F)cc1)C1CCN(CCn2c(=S)[nH]c3ccccc3c2=O)CC1`, for which the Potency is 0.251 µM (active). As to `COc1ccc(CN(CCN(C)C)c2ncccn2)cc1`, the “activity change, negative = inhibition” value was -25% (inactive).

In the case of `C=CCN1CCc2nc(N)sc2CC1`, the “activity change, negative = inhibition” value is 6.6% (inactive). On to `Nc1nc(N)c(-c2ccccc2)s1`, for which the “activity change, negative = inhibition” value was 12.8% (inactive). Take `CCN(CC)CCOc1ccccc1C(=O)CCc1ccccc1`: the Potency is 1.12 µM (active). Still for that read-out and setting: the figure for `CC[C@]12CCCN3CCc4c(n(c5ccccc45)C(=O)C1)[C@@H]32` is 0.447 µM (active). On to `CCCc1ncc(C[n+]2ccccc2C)c(N)n1`, for which the “activity change, negative = inhibition” value is 18.7% [at 20.6 µM] (inactive).

For the compound `CC(C)=CCOc1ccc(/C=C/C(=O)c2ccc(OCC=C(C)C)cc2OCC(=O)O)cc1`, the “activity change, negative = inhibition” value was -6.46% (inactive).

As to `CC(=O)O[C@]1(C(C)=O)CC[C@H]2[C@@H]3C=C(C)C4=CC(=O)CC[C@]4(C)[C@H]3CC[C@@]21C`, the “activity change, negative = inhibition” value is -8.48% [at 20.6 µM] (inactive). The same measure, in the same setting: under `C=C1c2cccc(O)c2C(O)=C2C(=O)[C@]3(O)C(O)=C(C(N)=O)C(=O)[C@@H](N(C)C)[C@@H]3[C@@H](O)[C@H]12` stands -7.67% [at 20.6 µM] (inactive). In the case of `COc1ccccc1N1CCN(CCCCNC(=O)c2ccc(-c3ccc(C(C)=O)cc3)cc2)CC1`, the Potency was 1.26 µM (active). Take `CCN(CC)CCOc1ccc2c(c1)C(=O)c1cc(OCCN(CC)CC)ccc1-2`: the “activity change, negative = inhibition” value was 3.05% (inactive). With `COc1cc(C)nc(-n2nc(C)cc2OC)n1`, the “activity change, negative = inhibition” value was -3.42% [at 20.6 µM] (inactive). The same measure, in the same setting: under `C#C[C@]1(O)CC[C@H]2[C@@H]3CCC4=Cc5oncc5C[C@]4(C)[C@H]3CC[C@@]21C` stands 1.18% (inactive); under `C[C@@H](O)[C@H]1C(=O)N2C(C(=O)O)=C(S[C@@H]3CN[C@H](CNS(N)(=O)=O)C3)[C@H](C)[C@H]12`, -7.82% (inactive); under `CC(C)(C)NCC(O)COc1cccc2c1C[C@H](O)[C@H](O)C2` (stereo not given in full), 6.16% [at 20.6 µM] (inactive). `FC1(F)C(F)(F)C(F)(F)C2(F)C(F)(F)C(F)(F)C(F)(F)C(F)(F)C2(F)C1(F)F` (stereo not given): the “activity change, negative = inhibition” value was 0.578% (inactive). On to `NS(=O)(=O)Cc1noc2ccccc12`, for which the “activity change, negative = inhibition” value is 0.213% (inactive).

Consider `COc1ccc(C(=O)c2ccccc2O)c(O)c1`, for which the “activity change, negative = inhibition” value is 6.11% [at 20.6 µM] (inactive). Still for that read-out and setting: under `O=C(O)CCNC(=O)c1ccccc1` stands 6.38% (inactive).

Consider `Cc1cc(NS(=O)(=O)c2ccc(N)cc2)nc(C)n1`, for which the “activity change, negative = inhibition” value is 5.76% (inactive). The same measure, in the same setting: the figure for `O=[N+]([O-])c1cccc(S(=O)(=O)NCCNS(=O)(=O)c2cccc([N+](=O)[O-])c2)c1` is -17.7% (inactive); for `Cc1ccccc1OCC(O)CO` (stereo not given) it is 16.6% (inactive). For the compound `CCOCCn1c(N2CCCN(C)CC2)nc2ccccc21`, the Potency was 1 µM (active). On the same count and under the same terms, under `CN1CCC(OC(c2ccccc2)c2ccccc2)CC1` stands 4.47 µM (active). For `Cn1c(=O)c2[nH]c(Br)nc2n(C)c1=O`, the “activity change, negative = inhibition” value is 13.9% (inactive). The same measure, in the same setting: under `CC(=O)Nc1ccc(OCC(O)CNC(C)C)cc1` (stereo not given) stands -1.44% (inactive). `Oc1c(Cl)cc(Cl)c(Cl)c1Cc1c(O)c(Cl)cc(Cl)c1Cl`: the Potency entry is “inactive”.

Take `Nc1nc(Cl)nc2c1ncn2[C@@H]1O[C@H](CO)[C@@H](O)[C@@H]1F`: the “activity change, negative = inhibition” value is 7.1% (inactive). On to `CC1(C)OC[C@@H]2O[C@@]3(C(=O)O)OC(C)(C)O[C@H]3[C@@H]2O1`, for which the “activity change, negative = inhibition” value is -1.6% (inactive).

Regarding `NCCNC(=O)c1ccc(Cl)cn1`, the “activity change, negative = inhibition” value is -0.11% (inactive).

For the compound `CN=C(N)NCCC[C@H](N)C(=O)O`, the “activity change, negative = inhibition” value is -7.36% (inactive). For `CC(C)(C)NC[C@H](O)COc1nsnc1N1CCOCC1`, the “activity change, negative = inhibition” value is -3.17% (inactive). Still for that read-out and setting: the figure for `COc1cc(C(=S)N2CCOCC2)ccc1O` is 4.84% (inactive). Regarding `CN(Cc1ccc(C(C)(C)C)cc1)Cc1cccc2ccccc12`, the Potency is 7.94 µM (active). On the same count and under the same terms, under `CCc1nn(CCCN2CCN(c3cccc(Cl)c3)CC2)c(=O)n1CCOc1ccccc1` stands 1 µM (active). Turning to `CCN(CC)CCOC(=O)C1(c2ccccc2)CCCC1`, the “activity change, negative = inhibition” value was -0.262% (inactive).

Take `O=C1C(=O)c2ccccc2C(O)=C1C1CCC(c2ccc(Cl)cc2)CC1` (stereo not given): the “activity change, negative = inhibition” value is 75% [at 20.6 µM] (inactive).
